# Shiga inhibitor – A qHTS for Small Molecule Inhibitors of Shiga Toxin; Vero cells, Shiga toxin protein synthesis inhibition reporter; 290,000 tested, 9.2% active; inhibition, % at 38.7 µM; in the data active = inhibition mostly above about 28%, no sharp cut-off; inactive = mostly below about 43%; also: 0% is about no effect
# Pf growth 96h – Primary qHTS for delayed death inhibitors of the malarial parasite plastid, 96 hour incubation. P. falciparum luciferase reporter growth, 96 h. Potency, µM (titrated, usually from 28.7 µM), for the others: at the highest dose activity change, negative = inhibition, hits mostly inhibitors. 320,000 tested, 6.9% active; also: potency is read from the fitted curve at half-maximal effect; % is scaled to controls: 0 for no effect and ±100 for the full control effect
#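 Plates of compound plus infected erythrocytes (2% hematocrit, 0.05% parasitemia final) incubate 96 hours, 37 C, 5% CO2. Detection reagent added; reduced luminescence from the parasites' luciferase reporter flags inhibition.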
# Cycloheximide cs – Cycloheximide Counterscreen for Small Molecule Inhibitors of Shiga Toxin. cell reporter, cycloheximide protein synthesis inhibition counterscreen. max response, %. 300,000 tested, 12% active. AID 2314, 2010; in the data active = max response mostly above about 13%, no sharp cut-off; inactive = mostly below about 14%; also: read at 38.3 µM for the half of the compounds with a filed dose; 0% is about no effect
# Pf growth 48h – Primary qHTS for delayed death inhibitors of the malarial parasite plastid, 48 hour incubation; P. falciparum luciferase growth in erythrocytes, 48 h; Potency, µM (titrated, usually from 28.7 µM), for the others: at the highest dose activity change, negative = inhibition, usual class: inhibitors; 310,000 tested, 5.9% active; AID 504832, 2011; also: potency is read from the fitted curve at half-maximal effect; % is scaled to controls: 0 for no effect and ±100 for the full control effect
#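 Cell-based growth assay: transgenic P. falciparum expressing firefly luciferase, cultured in red cells within RPMI 1640 containing 0.5% w/v Albumax, 24 mM bicarbonate and gentamycin. A drop in luciferase activity indicates inhibition.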
# LmPK inhibitor – qHTS Assay for Inhibitors of Leishmania Mexicana Pyruvate Kinase (LmPK); Q27686; purified LmPK, Kinase-Glo ATP luminescence, 1 h; Potency, µM (series often up to 57.5 µM), for inactives: top-dose activity change, negative = inhibition, usual class: inhibitors; 290,000 tested, 0.37% active; also: potency is read from the fitted curve at half-maximal effect; % is scaled to controls: 0 for no effect and ±100 for the full control effect
# Target sequence (Q27686 whole entry, looked up): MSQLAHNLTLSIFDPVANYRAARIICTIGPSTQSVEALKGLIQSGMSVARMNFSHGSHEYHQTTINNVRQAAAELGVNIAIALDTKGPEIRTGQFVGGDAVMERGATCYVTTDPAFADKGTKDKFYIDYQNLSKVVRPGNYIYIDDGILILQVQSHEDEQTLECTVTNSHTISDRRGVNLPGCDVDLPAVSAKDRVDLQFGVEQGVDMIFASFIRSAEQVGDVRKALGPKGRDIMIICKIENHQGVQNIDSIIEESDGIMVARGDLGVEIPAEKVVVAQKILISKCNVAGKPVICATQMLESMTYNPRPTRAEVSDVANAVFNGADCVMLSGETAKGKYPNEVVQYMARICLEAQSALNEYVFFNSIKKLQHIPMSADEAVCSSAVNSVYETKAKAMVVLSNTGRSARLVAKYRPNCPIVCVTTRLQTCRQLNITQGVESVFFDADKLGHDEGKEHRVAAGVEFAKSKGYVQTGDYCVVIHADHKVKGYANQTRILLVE
#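 Screened at intermediate enzyme activity to detect both inhibitors and activators: LmPK at 0.1 nM, with a 0.5 nM enzyme column as activation reference. PEP 0.5 mM, ADP 0.1 mM; ATP detected by luminescence after 1 h.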
# Numbers without * were called inactive; ? = inconclusive; · = not tested or not shown; + = active, no number. Only some compounds are listed: those with a hit (about 22% of all), similar ones and a draw of the others. Unless noted, calls follow the shape of the dose curve; as a rule, active = well fitted inhibition curve with a large enough effect; inconclusive = small, poorly fitted or top-dose-only effect, or another doubt; inactive = no such curve, though single readings can be large or run the other way.
SMILES,Shiga inhibitor,Pf growth 96h,Cycloheximide cs,Pf growth 48h,LmPK inhibitor
COc1ccc(N2CCSC2C(=O)NN)cc1 (centres undefined),8,9.3µM*,7,27%,0%
Cc1ccc(-c2onc3ccc(C=O)cc23)cc1,99*,194%,59*,·,-7%
CCCCn1c(CCc2ccccc2)nc2cc3[nH]c(=O)c(C(C)C)nc3cc21,-3,2.6µM*,-4,3.7µM*,4%
Cc1c(Cl)cccc1NC(=S)N1CCCCCC1,-2,?,0,0%,-4%
CCn1cc(/C=N/N=C2\CCC3C4CCc5cc(O)ccc5C4CC[C@]23C)c(C)n1 (some centres undefined),-10,1.7µM*,-3,·,-1%
COc1ccccc1N1C(=NC(=O)COc2ccccc2)SC2CS(=O)(=O)CC21 (centres undefined),-2,?,1,-15%,-3%
CC(c1ccccc1)n1cncc1C(=O)O (centres undefined),13,1.5µM*,-1,4%,0%
CCN(Cc1nc2ccccc2c(=O)[nH]1)C(=O)C1CC(=O)N(c2cccc3ccccc23)C1 (centres undefined),·,?,·,10µM*,·
Cc1ccc2c(c1C)NC(C)CC2C (centres undefined),-4,?,1,13µM*,0%
Cc1ccc(NC(=O)CCNS(=O)(=O)c2cccc3nsnc23)cc1F,3,22%,0,15%,0%
CCN(CC)S(=O)(=O)c1ccc2c(c1)NC(=O)C1CCCN21 (centres undefined),-8,19%,-3,?,1%
Cc1ccc(C(NC(=O)c2ccccc2)C(Cl)Cl)cc1 (centres undefined),1,4.1µM*,9,?,-8%
CCC(C(=O)NCCc1c[nH]c2cc(OC)ccc12)c1ccccc1 (centres undefined),-11,-18%,2,-19%,-2%
Cc1ccc(/C=C/C(=O)N2CCN(S(=O)(=O)c3c(C)c(C)cc(C)c3C)CC2)o1,-8,?,-3,7.4µM*,1%
COc1ccc(CCNC(=O)c2ccc(CS(=O)(=O)c3ccc(Cl)cc3)o2)cc1OC,-1,10µM*,-1,-48%,1%
CN(C)c1cccc(-c2nnc(SCCCC#N)o2)c1,91*,?,49*,250%,-3%
O=C(Cc1ccccc1F)Nc1cc(Cl)ccc1N1CCCC1,-5,-12%,-3,-27%,-5%
O=C(COc1ccc(Cl)cc1Br)Nc1cccc(S(=O)(=O)N2CCCC2)c1,·,-62%,·,?,·
Cc1cc(CNC(=O)COC(=O)Cn2[nH]c(=O)c3ccccc3c2=O)cc(C)c1O,·,1%,·,?,·
Cc1ccc(C(=O)Nc2ncc(Cc3ccc(F)cc3)s2)o1,156*,?,41*,17%,-1%
Cc1c(C(=O)C(=O)NCc2cccs2)c2ccccc2n1C,4,24%,11,19%,0%
Cc1cc(NC(=O)c2ccccc2C)ccc1NC(=O)c1ccccc1Cl,·,-30%,11,-5%,2%
NS(=O)(=O)c1ccc(NC(=S)NNC(=O)c2ccc(Br)o2)cc1,35,?,15*,-5%,-3%
Fc1ccc(N=c2ssnc2Cl)c(F)c1,43,17%,19*,?,-26%
COc1cc(/C=N/NC(=O)c2cccc(NC(=O)c3ccccc3C)c2)ccc1O,-8,?,-2,-9%,1%
COC(=O)c1cc(S(=O)(=O)NCc2ccccc2)c[nH]1,-2,2%,1,-1%,-5%
Cc1cccc(C)c1NC(=O)CSc1nc(-c2ccco2)cc(C(F)(F)F)n1,-5,-26%,-4,?,2%
COc1ccc(N2CCn3c2nc2c3c(=O)n(CCc3ccccc3)c(=O)n2C)c(OC)c1,-9,12µM*,0,-6%,1%
CCCCn1c(N)c(N(CCC(C)C)C(=O)C2CCCN(C(=O)c3ccc(Cl)cc3)C2)c(=O)[nH]c1=O (centres undefined),·,?,·,0%,·
